According to PubChem BioAssay (NCI):
Several values for one entry are separate records, joined by “and”; a condition that tells them apart may be missing. Equal entries are not always repeated. The panel holds about 83,000 compounds, 20% with a hit somewhere; the sample as a whole holds those more often.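 Assay: single dose, 48 h. Readout: percent growth (0 = no net growth; negative = cell death). Active: <10.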 Unmarked numbers belong to inactive results. Activity calls are given as the source filed them.

tested on: MDA-MB-468 breast; experiment: NCI-60 one-dose screen, 48 h (100 = growth as untreated, 0 = no growth, -100 = all killed); details: 10 µM unless noted

COc1cccc2c1c(C(=O)c1ccco1)cn2Cc1ccc(F)cc1 was tested. Which growth did it give?
The growth was 103%.

For CC(CC(C#N)(c1ccccc1)c1ccccc1)N1CCOCC1 (stereo not given), which growth is on record?
Its growth is 107%.

With C/C=C\C(=O)O[C@@H]1CC2O[C@@H]3C=C(C)C(=O)C[C@]3(C)[C@]1(C)[C@]21CO1 as the compound, how does the growth read?
Its growth is -29.7% (active).

With NC(=S)c1cn(C2OC(CO)C(O)C2O)c2ncnc(N)c12 (stereo not given) as the compound, how does the growth read?
Its growth is -43.2% (active).

With COc1cc[c]([Hg][Cl])cc1 as the compound, how does the growth read?
Its growth is -62.8% (active).

O=C(NC(Cl)=C(Cl)Cl)P(=O)(c1ccccc1)c1ccccc1 was tested. Which growth did it give?
The growth was 101%.

With O=C(O)C(Cl)(Cl)C(F)(F)F as the compound, how does the growth read?
The growth was 106%.

For CC(=O)[O][Hg][c]1c(N)c(C)cc(C)c1F, which growth is on record?
Its growth is -26.7% (active).

How did the growth turn out when ClCCN(CCCl)c1nc(Cl)c(C2CC(c3ccccc3)=NN2c2cc(Cl)cc(Cl)c2)s1 (stereo not given) was run?
The growth was 111%.

With COCC1OC2OC3C(COC)OC(OC4C(COC)OC(OC5C(COC)OC(OC6C(COC)OC(OC7C(COC)OC(OC8C(COC)OC(OC1C(O)C2O)C(O)C8O)C(O)C7O)C(O)C6O)C(O)C5O)C(O)C4O)C(O)C3O (stereo not given) (tested in a mixture with another compound) as the compound, how does the growth read?
The growth was 105%.

How did the growth turn out when Cc1ccc2oc(=O)c3c(c2c1)OC(N)=C(C#N)C3c1ccco1 (stereo not given) was run?
Its growth is 91.4%.

For C[C@]12CCC(=O)CC1CC[C@@H]1C2CC[C@@]2(C)C1CC[C@@H]2OC(=O)CC[Se][Se]CCC(=O)O[C@H]1CCC2[C@@H]3CCC4CC(=O)CC[C@]4(C)C3CC[C@@]21C (stereo not given in full), which growth is on record?
The growth was 77.5%.

C=CC12CCN(CC1)C(C(O)c1ccnc3ccc(OC)cc13)C2 (stereo not given) was tested. Which growth did it give?
Its growth is 11.6%.

For O=[N+]([O-])/C=C\c1ccc2c(c1)OCO2, which growth is on record?
Its growth is 82%.

For Cc1ccc(C(=O)NCCCOc2ccc(N3C(N)=NC(N)=NC3(C)C)cc2Cl)cc1S(=O)(=O)F, which growth is on record?
Its growth is 123%.

O=c1[nH]c(=O)n(Cl)c(=O)n1Cl was tested. Which growth did it give?
The growth was 106% and 117%.

How did the growth turn out when COC(=O)C1=CO[C@@H](C)[C@@H]2CN3CCc4c([nH]c5cc(OC)ccc45)[C@@H]3C[C@H]12 was run?
Its growth is 107%.

With Cc1ccc(C(Cc2ccccc2)NCCO)cc1 (stereo not given) as the compound, how does the growth read?
The growth was 96.7%.

With c1ccc(COc2ccc3[nH]cc(CCN(Cc4ccccc4)Cc4ccccc4)c3c2)cc1 as the compound, how does the growth read?
Its growth is 87.9%.

[Cl][Hg][c]1cc(Br)cc(Br)c1 was tested. Which growth did it give?
Its growth is 7.71% (active).

How did the growth turn out when CC1=C(CN(O)C(N)=O)C2=C(C)C3(CC3)[C@](C)(O)C(=O)C2=C1 was run?
The growth was -65.6% (active).

Which growth does the source give for Oc1ccccc1C=NCCN=Cc1ccccc1O here?
Its growth is 107%.

How did the growth turn out when Cc1ccc(C(=O)NCCCOc2ccc(N)cc2Cl)cc1S(=O)(=O)F was run?
Its growth is 84.6%.

How did the growth turn out when COC(=O)[C@@H](C)C[C@H](Cc1ccc(F)cc1)NC(=O)c1csc([C@@H](C[C@H](C(C)C)N(C)C(=O)[C@@H](NC(=O)[C@H]2CCCCN2C)C(C)C)OC(C)=O)n1 was run?
Its growth is 21%.

For Cc1cc(N(CCCl)CCCl)ccc1/C=N\NC(=O)c1cccnc1, which growth is on record?
The growth was -30.4% (active) and -38.6% (active).

How did the growth turn out when O=C(CI)Nc1ccc(Br)cc1 was run?
Its growth is 79.1%.

With NC(CCl)CCl as the compound, how does the growth read?
The growth was 96.8%.

How did the growth turn out when ClCCN(CCCl)Cc1ccc(Nc2ccnc3cc(Cl)ccc23)cc1 was run?
Its growth is -0.105% (active).

With Cc1cc(N(CCCl)CCCl)ccc1C=Nc1ccc2ccccc2c1 as the compound, how does the growth read?
The growth was -9.8% (active).

For N#CCc1ccccc1, which growth is on record?
The growth was 101%.

O=[N+]([O-])c1ccc(F)c([N+](=O)[O-])c1F was tested. Which growth did it give?
Its growth is 98.6%.

For CN1CCc2cc3c(cc2C1O)OCO3 (stereo not given), which growth is on record?
The growth was 99.4% and 108%.

For Cc1cc(NC(=O)CCc2ccc(N3C(N)=NC(N)=NC3(C)C)cc2)ccc1S(=O)(=O)F, which growth is on record?
The growth was 32.4%.

For C[Se]C(=O)c1ccccc1OC(C)=O, which growth is on record?
Its growth is 45%.

Which growth does the source give for O=C(NCc1ccc([N+](=O)[O-])cc1)Nc1ccc(S(=O)(=O)F)cc1 here?
The growth was 40.4%.

With CN(C)P1(N(C)C)=NP(N(C)C)(N(C)C)=NP(N(C)C)(N(C)C)=N1 as the compound, how does the growth read?
Its growth is 106%.

CC[PH+](CC)CC.O=COC1OC([S-])C(OC=O)C(OC=O)C1OC=O.[Au+] (stereo not given) was tested. Which growth did it give?
Its growth is -78.8% (active).

Which growth does the source give for O=C(N/N=C/c1ccc([N+](=O)[O-])o1)c1cc([N+](=O)[O-])cc([N+](=O)[O-])c1O here?
Its growth is 92.1%.

With Oc1ccc2c3c1OC1[C@@H](O)CC[C@@]4(O)[C@@H](C2)N(CC2CCC2)CC[C@]314 (stereo not given in full) as the compound, how does the growth read?
Its growth is 99.8%.

How did the growth turn out when C/C=C(\C)C(=O)O[C@@H]1C(O)[C@H]2OC(COC(=O)CCC(=O)CCCCCC[C@H](CCCCC)O[C@@H]3OC(C)[C@H](OC(C)=O)C(O)[C@H]3O2)[C@H]1OC(=O)/C=C/c1ccccc1 (stereo not given in full) was run?
The growth was -8.84% (active).
